# Test results reported in PubChem BioAssay AID1835 (Johns Hopkins Ion Channel Center, 2009).
# Hit rate of the full screen: of about 2,400 compounds, about 750 (31%) were called active.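 The calls were made as follows: active = median signal gain over dofetilide-blocked control wells reaching their mean plus 3 SD, so readout 1 at least 0; inactive = the rest.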 Some of the results follow.
# Molecular target: Voltage-gated inwardly rectifying potassium channel KCNH2 (Homo sapiens) (UniProt Q12809)
# Assay: modulators restoring hERG flux under dofetilide – cell-based, thallium flux, duplicate retest, dofetilide IC70, confirmation (AID 1835)
# Conditions: hERG cell line, FluxOR thallium flux, dofetilide-blocked; at 10 µM; hits give high values
# Chain of Voltage-gated inwardly rectifying potassium channel KCNH2 (Homo sapiens) (Q12809 whole entry, looked up): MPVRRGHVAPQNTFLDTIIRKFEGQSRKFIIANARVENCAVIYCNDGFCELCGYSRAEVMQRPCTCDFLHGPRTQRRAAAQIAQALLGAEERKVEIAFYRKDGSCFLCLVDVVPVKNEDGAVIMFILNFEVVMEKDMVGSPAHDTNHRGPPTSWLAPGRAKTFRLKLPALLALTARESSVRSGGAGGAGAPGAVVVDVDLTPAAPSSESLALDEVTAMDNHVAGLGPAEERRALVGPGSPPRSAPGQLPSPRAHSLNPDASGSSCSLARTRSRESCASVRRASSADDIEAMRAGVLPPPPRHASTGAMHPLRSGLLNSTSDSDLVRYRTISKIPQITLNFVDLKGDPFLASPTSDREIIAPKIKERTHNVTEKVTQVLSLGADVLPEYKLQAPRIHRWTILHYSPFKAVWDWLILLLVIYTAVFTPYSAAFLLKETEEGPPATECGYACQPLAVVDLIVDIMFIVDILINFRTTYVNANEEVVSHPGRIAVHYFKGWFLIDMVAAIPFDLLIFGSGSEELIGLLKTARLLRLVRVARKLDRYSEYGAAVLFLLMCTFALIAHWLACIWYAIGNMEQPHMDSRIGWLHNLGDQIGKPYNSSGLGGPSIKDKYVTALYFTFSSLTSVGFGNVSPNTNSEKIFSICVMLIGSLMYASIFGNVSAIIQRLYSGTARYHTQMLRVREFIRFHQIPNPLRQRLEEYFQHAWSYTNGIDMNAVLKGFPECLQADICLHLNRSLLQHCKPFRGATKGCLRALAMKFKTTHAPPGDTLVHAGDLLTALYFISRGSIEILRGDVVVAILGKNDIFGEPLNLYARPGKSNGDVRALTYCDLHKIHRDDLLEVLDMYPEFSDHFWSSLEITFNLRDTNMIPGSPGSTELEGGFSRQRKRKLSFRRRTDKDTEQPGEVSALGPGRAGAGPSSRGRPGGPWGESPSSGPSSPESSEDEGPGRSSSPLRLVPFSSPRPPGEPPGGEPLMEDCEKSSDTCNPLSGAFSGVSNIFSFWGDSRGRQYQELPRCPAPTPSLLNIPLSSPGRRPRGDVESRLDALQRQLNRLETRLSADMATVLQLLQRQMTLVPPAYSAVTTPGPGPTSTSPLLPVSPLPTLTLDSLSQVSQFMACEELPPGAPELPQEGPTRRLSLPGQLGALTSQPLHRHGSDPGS
row,Structure (SMILES),"activity increase over dofetilide control, less the hit threshold"
1,Cc1nnc(NC(=O)CN2CCN(Cc3ccc(F)cc3Cl)CC2)s1,-17% (inactive)
2,Cc1cc(C)c(C(=O)c2ccc(C(=O)N3CCCCC3)cc2)c(C)c1,23% (active)
3,CCCCCC(=O)NNC(=S)NC(=O)c1ccc([N+](=O)[O-])cc1,-24% (inactive)
4,CCOC(=O)c1nnn(CC(=O)Nc2cccc(F)c2)c1C(=O)OCC,-1% (inactive)
5,O=C(NC(=S)N1CCCC(C(F)(F)F)C1)c1ccc(F)cc1 (stereo unspecified),19% (active)
6,CC1Cc2ccccc2N1C(=S)NC(=O)C1(C)CC1(Cl)Cl (stereo unspecified),42% (active)
7,O=C(/C=C/Nc1ccc(F)cc1)c1ccco1,-22% (inactive)
8,CCO/C=C1\N=C(c2ccc(F)cc2)OC1=O,-5% (inactive)
9,CN(C(=O)c1cnccn1)c1nnc(-c2cnccn2)s1,-15% (inactive)
10,CN(C)/C=C/C(=O)c1ccc(Cl)cc1Cl,-11% (inactive)
11,CNC(=O)c1ccc(NC(=O)CN2c3cccc4cccc(c34)S2(=O)=O)cc1,61% (active)
12,CCC(=O)Nc1nnc(-c2ccccn2)o1,-17% (inactive)
13,O=C(NNC(=O)C12CC3CC(CC(O)(C3)C1)C2)c1ccccc1O,-4% (inactive)
14,O=C(Nc1ccc2[nH]c(=S)sc2c1)Nc1ccccc1F,-16% (inactive)
15,Cc1ccc(OC(=O)c2sc3ncn(C)c(=O)c3c2C)cc1,-18% (inactive)
16,COc1ccc([N+](=O)[O-])cc1N(CC(=O)NCc1ccco1)S(C)(=O)=O,-21% (inactive)
17,O=C(c1cccc(C(F)(F)F)c1)C1CCCN(C(=O)CCn2cnnn2)C1 (stereo unspecified),-3% (inactive)
18,O=C(c1c(O)c2ccccc2oc1=O)C1CCCCC1,-4% (inactive)
19,Cc1ccc(-c2csc(=S)[nH]2)cc1,95% (active)
20,Cc1cc(Cl)c(S(=O)(=O)N2CCSCC2)cc1OCC(=O)NC1CCCCC1,-8% (inactive)
21,O=C(O)CNC(=O)c1ccc(NC(=O)/C(=C/c2ccccc2)NC(=O)c2ccco2)cc1,-13% (inactive)
22,Cc1cc(C(F)(F)F)n(-c2ccc(N)cc2)n1,-5% (inactive)
23,CC(C)OC(=O)N(C)c1ccc(C(O)(C(F)(F)F)C(F)(F)F)cc1,-8% (inactive)
24,COc1cc(S(=O)(=O)Nc2c(C)cc(C)cc2C)ccc1Cl,-10% (inactive)

row,Structure (SMILES),"activity increase over dofetilide control, less the hit threshold"
1,Cc1ccc(S(=O)(=O)c2nnn3c2nc(N2CCOCC2)c2ccccc23)c(C)c1,-14% (inactive)
2,O=C1CC(O)(C(F)(F)F)Oc2c1ccc1ccccc21 (stereo unspecified),13% (active)
3,Cc1ccc2nc(NC(=S)NC(=O)c3ccco3)sc2c1,50% (active)
4,Cn1c(=O)[nH]c(=O)c2c1nc(CN1CCN(c3ccccc3F)CC1)n2CCCc1ccccc1,-7% (inactive)
5,O=C(CCC(=O)Nc1ccccc1)NNC(=O)c1ccco1,-12% (inactive)
6,CCOC(=O)C(=CNc1ccc(OC)cc1[N+](=O)[O-])C(=O)OCC,-10% (inactive)
7,Cc1cc(C)n2nc(SCC(=O)NC3CCCCC3C)nc2n1 (stereo unspecified),-19% (inactive)
8,CCCCCCCC/C=C\CCCCCCCC(=O)O,22% (active)
9,COc1ccc(C(CC(=O)O)NC(=O)C(c2ccccc2)c2ccccc2)cc1 (stereo unspecified),-10% (inactive)
10,O=C(CN1C(=O)S/C(=C\c2cccs2)C1=O)Nc1ccc(C(=O)O)c(O)c1,12% (active)
11,O=C(OCc1ccccc1)C1=NNC2C(=O)N(c3ccc(Br)cc3)C(=O)C12 (stereo unspecified),-2% (inactive)
12,COc1ccc(-n2nc(C)cc2Nc2ccccc2C(=O)O)cc1,31% (active)
13,CC1CCN(S(=O)(=O)c2ccc3nc(N4CCN(c5ccccc5)CC4)ccc3c2)CC1,-22% (inactive)
14,CCCCCCc1cc2cc(-c3nnc(-c4ccccc4)o3)c(=O)oc2cc1O,-13% (inactive)
15,O=C(NC(=S)Nc1ccccc1Cl)c1csnn1,79% (active)
16,CCC1CCCCN1C(=S)NC(=O)c1ccc([N+](=O)[O-])cc1 (stereo unspecified),28% (active)
17,Cc1ccc(NC(=S)NC(=O)c2ccc(Br)o2)c(C)c1,0% (inactive)
18,Nc1ccc(NC(=O)Nc2ccc(N)cc2)cc1,-3% (inactive)
19,O=C(O)Cc1ccc(NC(=O)C2CC=CCC2C(=O)O)cc1 (stereo unspecified),-14% (inactive)
20,Cc1nn(-c2ccccc2)c(Cl)c1/C=C1\SC(=S)NC1=O,51% (active)
21,COc1ccc(-c2cc(C(=O)N3CCCC3)no2)cc1,-4% (inactive)
22,CCOc1cc(-n2ncc(C#N)c2N)nc(SC)n1,-12% (inactive)
23,O=C(N/N=C/c1ccsc1)C1CC1,-4% (inactive)
24,COc1ccc(Cc2c(O)nc(SCC(C)C)[nH]c2=O)cc1,-18% (inactive)

row,Structure (SMILES),"activity increase over dofetilide control, less the hit threshold"
1,CN(C)c1oc(-c2ccccc2[N+](=O)[O-])nc1C#N,-15% (inactive)
2,O=C(NC(=S)N1CCc2ccccc21)c1ccccc1Cl,53% (active)
3,O=c1c2cc(Cl)ccc2nc(-c2ccc(Cl)c(Cl)c2)n1O,124% (active)
4,COc1ccc(N(CC(=O)NCc2cccnc2)S(=O)(=O)c2ccccc2[N+](=O)[O-])c(OC)c1,-3% (inactive)
5,CN(C)C(=O)c1ccc(NC(=O)c2cncc(Br)c2)cc1,-12% (inactive)
6,O=C1c2ccccc2C(=O)N1Cc1ccco1,-8% (inactive)
7,Cc1cc(=O)oc2c3c(cc(OCC(=O)N[C@@H](Cc4ccccc4)C(=O)O)c12)OC(C)(C)CC3,-3% (inactive)
8,O=c1c2ccccc2[nH]c(=S)n1C1CCCCC1,2% (active)
9,CC(C)COc1ccc(-c2nn(-c3ccccc3)cc2C(=O)Nc2nccs2)cc1,20% (active)
10,COc1ccc(NC(=S)NC(=O)c2ccc(Br)o2)cc1,13% (active)
11,COc1ccc(C(=O)NCC(=O)OCn2nnc3ccccc3c2=O)cc1OC,-24% (inactive)
12,Cc1nn(CCC(=O)NNC(=S)Nc2ccc(F)cc2)c(C)c1[N+](=O)[O-],-24% (inactive)
13,Cc1ccc(NC(=S)NC(=O)c2cncc(Br)c2)cc1Cl,-13% (inactive)
14,COC(=O)c1ccc(CSc2ncnc3sc(C)c(C)c23)o1,7% (active)
15,O=C(NC(=S)N1CCN(c2ccc(F)cc2)CC1)c1cccs1,25% (active)
16,CCC(C)(C(=O)NC1CCCC1)N(C(=O)c1ccccn1)c1ccccc1 (stereo unspecified),-17% (inactive)
17,O=S(=O)(NCc1ccc(Cl)cc1Cl)c1ccc(N2CCOCC2)nc1,-25% (inactive)
18,O=C(OCc1ccc(F)cc1)c1cc(S(=O)(=O)N2CCCCC2)ccc1N1CCOCC1,-21% (inactive)
19,O=c1c2ccccc2nc(-c2ccccc2)n1O,-7% (inactive)
20,CN(C)Cc1c(C(=O)N/N=C/c2ccccc2OCc2c(F)cccc2Cl)nnn1-c1nonc1N,40% (active)
21,CCOc1ccc(NC(=S)NS(=O)(=O)c2cc(Br)ccc2OCC)cc1,37% (active)
22,O=C(CSc1nc2cc(Cl)ccc2s1)c1cc2ccccc2o1,2% (active)
23,Cc1csc(NC(=O)c2cc3c(s2)CCCC3)n1,-5% (inactive)
